# Laboratory results from the supplement of paper PMC3334620.
# Whole data set: some 33,000 sequences, median “E-score (-0.5 to 0.5)” near -0.035, cut for the highest 2% near 0.35. The list comes from a sample in which the highest values are over-represented; it also holds similar and randomly drawn sequences.
# Target: T1, Pdr3 (UniProt P33200)
# T1 sequence: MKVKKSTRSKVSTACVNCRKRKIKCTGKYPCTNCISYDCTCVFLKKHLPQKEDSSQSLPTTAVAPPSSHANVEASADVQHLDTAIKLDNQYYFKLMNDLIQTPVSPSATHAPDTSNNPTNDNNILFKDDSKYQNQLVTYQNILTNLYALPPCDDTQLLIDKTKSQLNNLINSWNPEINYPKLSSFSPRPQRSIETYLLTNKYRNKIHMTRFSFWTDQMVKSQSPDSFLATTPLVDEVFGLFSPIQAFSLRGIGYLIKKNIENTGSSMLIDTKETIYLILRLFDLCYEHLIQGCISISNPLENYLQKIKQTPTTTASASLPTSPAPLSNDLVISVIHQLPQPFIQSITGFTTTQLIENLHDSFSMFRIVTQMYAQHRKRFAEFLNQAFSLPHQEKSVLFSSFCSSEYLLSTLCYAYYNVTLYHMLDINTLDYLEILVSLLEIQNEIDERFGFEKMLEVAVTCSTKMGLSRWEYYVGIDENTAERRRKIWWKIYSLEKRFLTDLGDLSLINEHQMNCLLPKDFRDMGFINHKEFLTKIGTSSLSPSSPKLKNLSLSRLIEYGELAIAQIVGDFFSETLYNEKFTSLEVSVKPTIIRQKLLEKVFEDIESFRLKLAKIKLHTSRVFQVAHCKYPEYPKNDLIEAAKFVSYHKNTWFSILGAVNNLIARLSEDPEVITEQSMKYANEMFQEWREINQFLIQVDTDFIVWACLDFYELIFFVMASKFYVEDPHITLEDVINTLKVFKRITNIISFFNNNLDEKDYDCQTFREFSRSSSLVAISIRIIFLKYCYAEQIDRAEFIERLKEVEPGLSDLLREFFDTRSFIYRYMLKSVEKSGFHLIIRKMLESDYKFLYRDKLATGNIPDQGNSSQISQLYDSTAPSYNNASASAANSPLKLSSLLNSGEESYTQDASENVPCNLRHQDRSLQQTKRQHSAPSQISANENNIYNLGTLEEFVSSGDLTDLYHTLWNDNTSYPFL
# Assay: PBM E-score (8-mer binding enrichment) (E-score (-0.5 to 0.5)); higher = stronger / more preferred TF binding
# Settings: protein concentration: 200 nM; construct: GST-full length
# Method: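 Universal 'all 10-mer' protein binding microarrays (Agilent AMADID 015681) probed with GST-tagged S. cerevisiae TFs (full-length or DBD) made by in vitro transcription/translation (PURExpress), about 100-200 nM. Bound TF was detected with fluorescent anti-GST. Each ungapped 8-mer (which stands for itself and its reverse complement) is scored by the PBM enrichment score (E-score), a modified Wilcoxon-Mann-Whitney statistic from -0.5 to +0.5, computed with the Universal PBM Analysis Suite. Scale: above 0.35 generally sequence-specific binding.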
row,Sequence,PBM E-score
1,GCGGCTTA,-0.0127
2,AGCGGCGA,0.197
3,CGGACGAA,0.372
4,AATGTTAT,0.00821
5,AACGGGAT,0.364
6,AAGTGCTC,-0.107
7,GGGAACTA,0.0485
8,CGCTGTAG,-0.00377
9,AACCGGGA,0.243
10,ACCGGCGC,0.228
11,AGGAATGC,-0.0575
12,ATGTCCGC,0.223
13,CATGAAAC,0.0519
14,AAACCAGT,-0.227
15,AACCGCGA,0.277
16,CCGGGATC,0.453
17,ACGGTAAA,0.0442
18,CCGGGCCA,0.346
19,ACCGGAAT,0.411
20,AAAAGAGT,-0.208
21,ACGCCGAT,-0.0606
22,GGGAAGTA,0.097
23,AGCCGGTA,0.199
24,CTGCCGCC,-0.0369
25,ATACTCGC,0.162

row,Sequence,PBM E-score
1,ACGGAAAC,0.452
2,GTGCTTCA,-0.0273
3,GCCGGGCA,0.282
4,ATGCGCAT,0.165
5,AAACTCTT,-0.264
6,GACCTATA,0.0796
7,GTGCGGGA,0.252
8,CTTCCGGC,0.398
9,AATTTAAT,0.128
10,CCGTAACA,-0.0633
11,AGCTGGAG,-0.163
12,CCTGGAAG,-0.203
13,ATTTCCCC,0.0635
14,CTCGCGCA,-0.029
15,GGTAAAGA,-0.0497
16,GCAGTCGC,-0.0644
17,CCCGTGGC,0.233
18,CGTCCGAA,0.208
19,CCGCCGGA,0.415
20,CTTCCGTC,0.403
21,CGTCCGTA,0.176
22,CCACAGCG,-0.0122
23,CGGGAAGA,0.391
24,CGCGGTAC,0.367
25,AGTTCCGC,0.467

row,Sequence,PBM E-score
1,CGCAGATC,-0.0483
2,CGGAAGCA,0.428
3,GGAGTAAC,0.0889
4,ATCCGGTA,0.168
5,CAATCCGG,0.394
6,ACTCCGAG,0.28
7,GCGCCGCA,0.151
8,CTACCGAA,-0.0817
9,GGCCGATA,0.0764
10,ACCAGGCG,-0.0145
11,CGATTCCA,0.112
12,CCAACGGC,-0.0155
13,AGATGCGC,0.0125
14,AGGATTCC,0.223
15,CGCTACCG,0.141
16,CAACCGCC,0.0754
17,AGGTTTTG,-0.197
18,TAGCGGCA,0.107
19,ACGCGCGC,0.238
20,TACGGATA,0.224
21,CACACCGC,0.166
22,GTGGCCGA,0.107
23,CCGGGTAC,0.303
24,AATATTAA,0.244
25,AGTCTGAT,-0.133

row,Sequence,PBM E-score
1,AATAGCGC,0.0976
2,ACCTCCGT,0.204
3,ACCGGCGA,0.281
4,GGGGTCCA,-0.138
5,CCTCCGCA,0.00168
6,AAGCTGTC,-0.208
7,TCACCGGA,0.329
8,AGCGGAAC,0.457
9,CGGCGGAC,0.289
10,AAGAGCAA,-0.123
11,ACCGCCCG,0.227
12,AACTCGCT,0.0814
13,TGACGGAA,0.445
14,GCGCGGAA,0.464
15,ATCGTTAA,0.00324
16,ACTATCAC,-0.18
17,AGTCCGAG,0.281
18,GAGCGTCC,-0.174
19,CGGCGCCG,0.463
20,GGCGCGGA,0.352
21,CAGGACCG,-0.0353
22,TATTCGCA,-0.0986
23,CGGAATAG,0.418
24,CGCCGGCA,0.339
25,AGAAGGTA,-0.0743

row,Sequence,PBM E-score
1,CATGAAGC,0.058
2,CACCTGCA,-0.142
3,CGGTGTAC,-0.0705
4,AACCCGCG,0.431
5,AGCGGTCC,0.0698
6,ACGTCTCG,-0.0164
7,GTCTCCAC,-0.208
8,AAGCCCGT,-0.162
9,AACGGAGT,0.373
10,AGCTCCGA,0.239
11,ACAGAGCT,-0.292
12,AAGCGGAA,0.387
13,CACGCGTG,0.283
14,CTCCCGCA,0.145
15,GCCCCAGC,0.0198
16,CCGGAGCG,0.37
17,AGGGGAAA,-0.0896
18,GGCCGAAA,0.199
19,AAGGGTCC,0.205
20,AGGAATTA,-0.091
21,ATGAATAC,-0.0134
22,CCGGACCA,0.337
23,GAACCGGC,0.247
24,ATCAGCGG,0.364
25,ATTCCGCG,0.479

row,Sequence,PBM E-score
1,AGATTCAT,-0.0927
2,CTAGGGAG,-0.205
3,AGCCCGCT,-0.183
4,TAGGAAGA,-0.204
5,CGCCGTCC,0.115
6,CCTCCGGC,0.32
7,ACGAGGCC,-0.0311
8,ACTCGGAC,0.305
9,CTTCCGAA,0.385
10,CAGACGAA,0.199
11,ATCCCGAT,0.302
12,GCTCGAAA,0.0413
13,CCCGGAAG,0.419
14,GGATACCA,0.212
15,ATGCGCGG,0.355
16,CGGAAAAA,0.403
17,ATGGAAAA,0.0967
18,AACGGACG,0.241
19,CAGGAAAC,-0.0475
20,ATAGTCAT,-0.0921
21,ACGGAGAA,0.265
22,CATTCCGC,0.421
23,AAAGTTAC,-0.127
24,ACAGAAGT,-0.285
25,GACCGGCA,0.0622

row,Sequence,PBM E-score
1,GACGGGAA,0.203
2,ACCGGGTC,0.184
3,AACTCGGA,0.296
4,CACGGACG,0.324
5,CGACCGGA,0.358
6,CGGAATTC,0.434
7,AGAATGCG,0.0628
8,CCGATTCG,0.25
9,TTGGGAAA,0.0633
10,ATGAGAAG,-0.162
11,CACAGAGG,-0.0837
12,CTAGTCTC,-0.269
13,AACGGACA,0.363
14,AGTTCTGG,-0.0246
15,CGGATATC,0.391
16,AGCACCCT,-0.284
17,CTCCTCAA,-0.152
18,AAACGGAG,0.184
19,GAACCGGA,0.416
20,GGCGGGGA,0.292
21,CTTCTGGA,-0.0291
22,ATGCGCGC,0.275
